This note sets out measurements from the supplement of paper PMC6555819.

This experiment has as its system VDR:RXRa (NR concentration 270 nM, RXRa partner concentration 90 nM). In words: PBM binding z-score (relative to random genomic background probes); higher = stronger binding; sequences stand for … in GC…GCGATTGACAGCGTAGAATGAAGG
How it is done:
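Protein-binding microarray (Agilent 4x180K custom design, double-stranded 60-nt probes: 5' GC cap, 34-nt variable region, 24-nt constant primer region; full probe sequence given). Purified or IVT nuclear receptor:RXRα heterodimers (3:1 NR:RXRα, mostly 270:90 nM) or homodimers were incubated for 1 h in PBS with 2% milk and no ligand, then detected with Alexa488 antibodies. Fluorescence from o1-orientation probes (~5 replicates averaged) was converted to z-scores against 500 random hg19 background probes. Variable regions are seed direct-repeat (DR0–DR5) sites, all their single-nucleotide variants and half-site ablations.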
As to CGGACTGGGGCATAAGGTTACCATAAGCCAGCCC, the PBM binding z-score was 0.33.
For TCGAGTAGGTTAGGGGCATCCAGAATGGCGTCGA, the PBM binding z-score was determined as 0.536.
Under CCTACTGGGCCACAAAAGGTCATTGATTCAGTGA stands 3.98.
ATCTCTAGGTACAAGTTCAGTGAATCCCGAGGAT gave a PBM binding z-score of 1.96.
The same measure for TCTTGTAGATCAAGCGGGTTAAGAAAGCCTGAGT: 0.54.
Turning to ATCGAAAGGTCGTGAGGTGAATATACAGAAAGGC, the PBM binding z-score worked out at 3.88.
Sequence GCAGACAGGGGAAACGCAGGTAACTCAGGGTGGC had a PBM binding z-score of -0.768.
In turn, AGCCAAAGTTCATCTAGGTAACGTAAGATATGCT registered a PBM binding z-score of 4.48.
ACAGACAGGTGACTGAAGGTAACTCAGCTGGACG: the PBM binding z-score was -0.404.
Under CGTCCAAGGTCATAGGTGGTCAGTGAAGACAGAT stands 4.72.
Under ATATGTAGGTTAAGAGTCATTCAGGTTGGTTCGC stands 1.6; under AATACAGGGTCACTAGGCTAGAGTAGGTACGAAT, 4.05; under ATCTCTTGGTAACAAGTTCAGTGAAAGAGAGGAC, 1.84.
Take CCAAGTAGGTTATGGGGCATTCAGGCAACGGTGA: the PBM binding z-score was -0.0794.
The same measure for CGAACTAGGTCATTGAGAGGACAGTGAATAGTAA: 2.92; for TCATATAGGTAAAAGGTGAAAGACGGTGTGGTAA: 1.57.
Under GCCGCTAGGTCAGGTTGGTCAGCTAACGGGTACG stands 0.54; under TATCCTAGGTCATGGGCCAGTATACCACGCGAAC, 2.75; under TAGCCTAGGTCATTCAGGGGCCAGTGTAGAAAGC, 3.33.
The sequence AGAATGAGGTTATTAAGATCAAGGAATTGCGGTC yielded a PBM binding z-score of 3.11.
Under AGAATGAGGTTAAGATCAGGAAAACAGAATACAT stands 1.24; under CTCGAAAGGTCGCGCTCAGGTGAGTATACCAAAC, 3.55.
The same measure for CCGAGTAGGTTATGGGGCATTTAGGCAACGGTGA: -0.0639.
The same measure for ATACCAAGGTGATCGTGAGGTCGATGATACTAAC: 1.9; for CGTCCAAGGTCAGCAGGTCCGTGAAAGCGACGTG: 6.
ACTATTAGTTGAGACGAGGGCAATCGATAGGTTG yielded a PBM binding z-score of 0.793.
Under AGTCAAATTTCAGGACGAGGTAACGTAAAGCACG stands -0.0744.
As to GCTTGTAGATCAAGGTTAAGAATGACTAAGCTAA, the PBM binding z-score was found to be 0.0818.
The same measure for TAGCCCAGGTCATTGGGCCAGTATAGTACGCATC: 3.03; for GATACAGGGTCAGCTAGAGACCAGAGTATGGAAA: 2.23.
Under ACTATCAGGCCAAGTTTGGGTCACTCAAACAAAG stands 1.01; under AGTCAAAGTTCTCTAGGTAACGTAAGATTCAGCT, -0.0211.
The same measure for TCATATGGGTAAACAGGTGAAAGTCCGTAAGTTA: 0.583; for TCATATAGGTAATGGTGAAAGTCGAACGATATGA: 0.243; for CCTACTGGGCCAAAGGTCATTGCTTCCAATGCTC: 4.47.
Sequence CCTACTGGGCCAAGTTCATTGATCAGTCAAAGCA yielded a PBM binding z-score of 2.89.
Under TCGCGTAGGTTACCAATGGGGCATTCAGCTTTCT stands 0.236; under CGTCCAAGGTCAGGAGGTCAGTGAAAGCGACGTG, 4.66; under ATCGGAAGGTCGACGAGGTGAGTATACACCGTTT, 3.87.
Under TCTACCAGGCCAGAGGGTCACTCAAGAGGTACGG stands 2.1.
